# This is a sample that favours compounds with a hit; in the whole collection about 10% have one here.
# GPT2 inh: inhibitors of human GPT2 alanine aminotransferase | Q8TD30 | Recombinant GPT2, coupled pyruvate oxidase/HRP Amplex Red fluorescence | Potency, µM (doses to about 57.7 µM), for the others: top-dose activity change, negative = inhibition, hits mostly inhibitors | hit rate 0.25% among 100,000 | AID 1671188; further: nearly all actives have a fitted effect of over 60% in size
#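 Recombinant GPT2 (10ng/uL) with 250uM a-KG and 2mM L-alanine, 30 min at room temperature, in HEPES pH 7.5 buffer. Pyruvate detected by pyruvate oxidase/HRP/Amplex Red fluorescence after 30 min in the dark; AOA (50uM) as positive control.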
# 3T3 cytotox: kills NIH 3T3 cells; hit rate 4.3% among 94,000; Potency, µM (series often up to 96.7 µM), for the others: top-dose activity change, negative = cytotoxicity, actives largely listed as inhibitors; NIH 3T3 viability, CellTiter-Glo ATP luminescence, 48-72 h; further: nearly all actives have a fitted effect of over 55% in size
#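 Cells were seeded at 400 per well, treated with pin-transferred compound, and kept 48 or 72 hr at 37 °C before CellTiter-Glo addition and luminescence imaging of cellular ATP.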
# HEK293 tox: cytotoxic compounds in HEK 293 cells. HEK 293 viability, ATP luminescence (CellTiter-Glo), 48-72 h. hit rate 6.6% among 94,000. Potency, µM (titrated, usually from 115 µM), without a hit: top-dose activity change, negative = cytotoxicity, most hits filed as inhibitors. AID 1345083; further: nearly all actives have a fitted effect of over 60% in size
#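 HEK 293 cells seeded at 250 cells/well were exposed to compound for 48 or 72 hr at 37 degree Celsius. Viability taken as ATP content by CellTiter-Glo luminescence.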
# NPR1 antag: blocks ANP-stimulated signaling of human Npr1 receptor; P16066; HEK293 hNpr1 GloSensor cGMP, ANP-stimulated luminescence; Potency, µM (titrated, usually from 46.3 µM), inactives show at the top dose activity change, negative = inhibition, hits mostly inhibitors; hit rate 1.6% among 76,000; calls by dose curve; further: nearly all actives have a fitted effect of over 60% in size
#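 Compound pre-incubated 30 min at room temperature on GloSensor-loaded HEK293 cells stably carrying hNpr1 and the pGS-40F cGMP biosensor. Stimulation uses hNppA at 0.1 nM final; luminescence is taken at baseline and 20 min post-agonist.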
# FLuc inh: Photinus pyralis luciferase inhibition; hit rate 2.5% among 76,000; purified P. pyralis luciferase, luminescence, biochemical; Potency, µM (titrated, usually from 115 µM), usual class: inhibitors; AID 1347043; further: nearly all actives have a fitted effect of over 65% in size
# Target sequence (P08659 whole entry, looked up): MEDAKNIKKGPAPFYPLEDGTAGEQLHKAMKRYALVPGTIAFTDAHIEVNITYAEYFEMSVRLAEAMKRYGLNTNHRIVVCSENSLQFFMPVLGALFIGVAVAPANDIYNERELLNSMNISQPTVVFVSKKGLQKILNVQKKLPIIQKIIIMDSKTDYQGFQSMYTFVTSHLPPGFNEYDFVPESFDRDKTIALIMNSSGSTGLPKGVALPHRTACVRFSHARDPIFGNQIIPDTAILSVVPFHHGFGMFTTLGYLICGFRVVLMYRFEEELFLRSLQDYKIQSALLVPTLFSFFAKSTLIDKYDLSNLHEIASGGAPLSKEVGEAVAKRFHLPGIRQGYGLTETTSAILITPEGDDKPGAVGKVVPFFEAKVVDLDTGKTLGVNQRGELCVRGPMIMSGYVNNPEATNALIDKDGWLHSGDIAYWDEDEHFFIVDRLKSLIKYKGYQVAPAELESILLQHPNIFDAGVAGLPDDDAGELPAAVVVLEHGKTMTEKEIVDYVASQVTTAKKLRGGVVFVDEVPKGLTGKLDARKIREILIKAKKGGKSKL
#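 Purified P. pyralis luciferase (10nM final) in 50mM Tris acetate pH 7.5, 10mM Mg acetate, 0.01% Tween-20, 0.05% BSA with 10uM D-luciferin and 10uM ATP. Compounds titrated qHTS. Luminescence imaged on CCD.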
# Active calls of the source: *; i = inactive; ? = inconclusive; · = no result given; ! = a repeat was not active; [ ] = dose if it differs, or a comment. Unless noted, the call rests on the fitted dose curve; in most records, active means well fitted curve in the direction sought with a large enough effect; inconclusive means small, poorly fitted or top-dose-only effect, or another doubt; inactive means no such curve, though single readings can be large; an effect the other way counts as inactive or inconclusive. On the % scale 0 is the no-effect control and ±100 the full control effect; potency means the concentration at half of the fitted maximal effect.
SMILES,GPT2 inh,3T3 cytotox,HEK293 tox,NPR1 antag,FLuc inh
O=C(NCc1nnc2ccc(-c3ccccc3)nn12)c1ccoc1,i,-8%,i,-5%,i
O=C(NCc1cccs1)c1nc(-c2ccc(F)cc2)c2cnccn12,?,?,?,-5%[70.6 µM],i
CN(CCc1ccccc1)CCN1CC2(CCN(c3ncccc3C#N)CC2)OC1=O,2%,?,40µM*,-3%,i
O=C1COc2ccc(Nc3cccnc3)nc2CN1Cc1ccc(C(F)(F)F)cc1,-2%[88.5 µM],?,89µM*,-24%[70.6 µM],i
CC1(C)C[C@H](NCC2CCCCC2)[C@@]2(CCC(=O)N3CCCC3)CC[C@](C)(O)C[C@@H]12,?,?,?,-1%[70.6 µM],i
O=C(NC1CCCC1)c1ccc(OC2CCN(CCCC(F)(F)F)CC2)c(Cl)c1,i,?,32µM*,-3%,i
COc1ccc(-c2ccc(C(=O)N3CCC(NC(C)=O)CC3)cc2)nn1,·,-15%,-4%,·,·
COCC1(C(=O)N2CCOC(c3ccc4cc(OC)ccc4c3)C2)CCC1 (stereo not given),1%,?,?,-22%,20µM*
Cc1ccc(C(=O)N2CCC[C@H](n3c(=O)n(Cc4ccccc4)c4cccnc43)C2)cn1,-6%,-28%,?,6%,i
COC1CN(c2cccc(F)c2)C12CCN(C(=O)COc1ccccc1)CC2 (stereo not given),i,?,89µM*,-1%,i
COc1ccccc1CCn1cnc(-c2ccccc2)c1-c1cn(C)nc1C,-4%,?,79µM*,-5%,i
COc1ccccc1Nc1ccnc(N2CCCC(C(=O)NC3CC3)C2)n1 (stereo not given),i,?,?,·,·
Cc1cccc(-c2cccc(CN3CCC(N[S+](=O)([O-])c4cccs4)CC3)c2)c1,-6%,?,28µM*,·,·
COc1ccc(C)cc1-c1ccc(COc2ccc3c(cnn3CCC(=O)O)c2)cc1,1%[88.5 µM],-16%[138 µM],?,-1%[70.6 µM],i
C[S+](=O)([O-])CCn1ncc2cc(OCc3cccc(-c4cccc(F)c4)c3)ccc21,-5%[88.5 µM],?,?,40µM*,?
O=C(c1cn2ccccc2n1)N1C[C@@H](CO)[C@H](c2ccncc2)C1,i,0%,0%,9%,i
O=C(c1ccc(Cl)nc1)N1CCC(C(=O)N2CCC(c3nc4ncccc4[nH]3)CC2)C1 (stereo not given),i,-21%,-8%,·,·
CC(C)CCN1CCc2nc(C(=O)Nc3ccc(Cl)cc3)oc2CC1,-11%[88.5 µM],?,?,?,?
O=C(COc1ccccc1)NC1CCN(c2cc(-c3ccccc3)[nH]n2)CC1,0%,?,?,-30%,i
CCN(CC)C(=O)N1CC(Oc2ccccc2-c2nc(-c3cnccn3)no2)C1,2%,-11%,?,-6%,i
CCCN1CCC2(CCN(C(=O)OC)CC2)Oc2ccccc21,i,?,100µM*,0%[70.6 µM],i
COc1ccc(-c2cc(N3CCCN(C(=O)c4ccc(C(C)(C)C)cc4)CC3)n[nH]2)cc1,0%,?,40µM*,-1%,i
O=C(C1CCCC1)N1CC2(CCCN(Cc3ccc(Cl)cc3)C2)Cc2ccccc21 (stereo not given),-12%,?,40µM*,·,·
O=C(c1ccc(F)cc1)N1CCN(C(=O)c2nnn3c2COC(c2ccc(Cl)cc2)C3)CC1 (stereo not given),0%,?,40µM*,-26%,i
CN(C)c1cccc(C(=O)NCC2CCN(c3cc(-c4ccccc4)[nH]n3)CC2)c1,?,?,?,-15%,16µM*
SMILES,GPT2 inh,3T3 cytotox,HEK293 tox,NPR1 antag,FLuc inh
CN1CC(=O)N(c2ccc(Cl)cc2)Cc2c(NCCCc3ccccc3)ncnc21,i,32µM*,?,-21%,40µM*
COC(C)(C)C(=O)N1CCN(c2nc(-c3ccccc3)nc3c2CCC3)CC1,-25%,-16%,79µM*,4%,i
O=C(NCCN1CCCCC1)c1c(-c2cncnc2)cc(=O)n2c1CCCC2,i,-18%,-5%,·,·
Cc1nnc2ccc(N3CCN(C(=O)Cc4ccc(C(F)(F)F)cc4)CC3)nn12,·,-38%,?,·,·
Cc1ccc(NC2=N[C@H]3[C@@H](O)[C@H](O)C[C@H](C(=O)N4CCC(C(N)=O)CC4)[C@H]3S2)cc1,i,1%[174 µM],-4%[172 µM],-1%[70.6 µM],50µM*
CC(C)CC(=O)Nc1ccc2c(c1)CCC(=O)N2CC(C)C,-21%,-22%,?,2%,i
CC1(c2ccccc2)N(Cc2ccc(O)cc2)C(=O)OC12CCN(CC1CC1)CC2 (stereo not given),i,79µM*,?,-8%[70.6 µM],i
O=C(C[C@@H]1CCNC[C@@H]1Cc1cc(-c2ccc(F)cc2)on1)NCc1ccc(F)cc1,-3%[88.5 µM],40µM*,79µM*,-4%[70.6 µM],i
Cc1cn2nc(C(=O)Nc3ccc4c(c3)OCCO4)cc2c(N2CCCC2)n1,i,?,?,-24%,i
O=C(NC1CCN(c2cc(-c3ccc(Cl)cc3)[nH]n2)C1)c1ccc(F)c(F)c1 (stereo not given),-20%,?,?,-15%,i
O=C(N1CCC(Cc2ccccc2)CC1)C1(c2ccc(Cl)cc2)CCOCC1,-28%,?,?,·,·
CCCNC(=O)c1coc(COc2ccc3c(c2)C(c2ccc(C)cc2)N(C(=O)C2CC2)CC3)n1 (stereo not given),-3%,?,?,-8%,i
COc1cccc(CN2C(=O)OC3(CCN(Cc4ccc5c(c4)CCO5)CC3)C2(C)c2cccnc2)c1 (stereo not given),1%,?,?,2%,i
COc1ccccc1-c1cccc(CN2CCCC(C(=O)NCC(F)F)C2)c1 (stereo not given),-5%,?,40µM*,·,·
Cn1ncc2c(C(=O)NCCCc3ccccc3)cc(-c3ccc(Cl)cc3)nc21,4%,?,?,·,·
CNc1ncncc1-c1nc(-c2ccccc2)no1,i,?,?,-23%,?
COc1cccc(-c2cc3c(ccn3Cc3cccnc3)c(C3=CCOCC3)n2)c1OC,?,71µM*,100µM*,0%[70.6 µM],i
Fc1ccc(CN2CCOC[C@H]2c2ncc(-c3cccc(Cl)c3)[nH]2)cc1,-20%[88.5 µM],71µM*,?,?,i
Cc1ccc(-c2cc(C(=O)N3CCN(c4ccccc4)CC3)c3cnn(C)c3n2)cc1,0%,?,?,·,·
O=C1Cc2c(-c3ccccc3OCc3ccccc3)n[nH]c2CN1Cc1ccccc1,4%[88.5 µM],?,50µM*,-21%[70.6 µM],i
O=C(NCCCc1ccccc1)c1n[nH]c2c1CN(C(=O)c1cccc(Cl)c1)CC2,1%,35µM*,?,·,·
CNC(=O)c1cc(C2CC2)nc2c1c(C1CCN(C(=O)COC)CC1)nn2C,·,-5%,i,·,·
